Assay outcomes (PubChem)
This is a sample that favours compounds with a hit; in the whole collection about 2.3% have one here.
12-LOX inh: ALOX12 (human) lipoxygenase inhibition. 580,000 tested, 1.1% active. Potency, µM (highest dose often 108 µM), most hits filed as inhibitors. purified 12hLO, xylenol orange hydroperoxide absorbance. P18054
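Purified human 12hLO at 150 nM in 25 mM Hepes, 0.01% Triton X-100, pH 7.0, preincubated 15 min at room temperature with compound. Reaction started with 40 uM arachidonic acid, 30 min at room temperature. Hydroperoxide measured by Fe-xylenol orange, 573/405 nm absorbance ratio.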
GLP1R inv ag: acts as inverse agonist at human GLP-1 receptor. P43220. HEK293 GLP-1R CRE-luciferase, luminescence, 24 h; GLP-1R form is constitutively active. Potency, µM (doses to about 38.3 µM), hits mostly inhibitors. 410,000 tested, 1.6% active; also: nearly all actives have a fitted effect of over 55% in size
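Inverse agonism was detected as reduced cAMP-driven luciferase luminescence after 24 h compound treatment. The cells were HEK293 clones expressing constitutively active human GLP-1R with the reporter. Reporter-only and GPR119 cell lines served as counterscreen controls.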
GLS inh: glutaminase GLS (human) inhibition | O94925 | GLS enzymatic activity, qHTS titration | Potency, µM (top dose mostly 45.5 µM), most hits filed as inhibitors | 410,000 tested, 0.21% active | AID 624170
Target sequence (O94925 whole entry, looked up): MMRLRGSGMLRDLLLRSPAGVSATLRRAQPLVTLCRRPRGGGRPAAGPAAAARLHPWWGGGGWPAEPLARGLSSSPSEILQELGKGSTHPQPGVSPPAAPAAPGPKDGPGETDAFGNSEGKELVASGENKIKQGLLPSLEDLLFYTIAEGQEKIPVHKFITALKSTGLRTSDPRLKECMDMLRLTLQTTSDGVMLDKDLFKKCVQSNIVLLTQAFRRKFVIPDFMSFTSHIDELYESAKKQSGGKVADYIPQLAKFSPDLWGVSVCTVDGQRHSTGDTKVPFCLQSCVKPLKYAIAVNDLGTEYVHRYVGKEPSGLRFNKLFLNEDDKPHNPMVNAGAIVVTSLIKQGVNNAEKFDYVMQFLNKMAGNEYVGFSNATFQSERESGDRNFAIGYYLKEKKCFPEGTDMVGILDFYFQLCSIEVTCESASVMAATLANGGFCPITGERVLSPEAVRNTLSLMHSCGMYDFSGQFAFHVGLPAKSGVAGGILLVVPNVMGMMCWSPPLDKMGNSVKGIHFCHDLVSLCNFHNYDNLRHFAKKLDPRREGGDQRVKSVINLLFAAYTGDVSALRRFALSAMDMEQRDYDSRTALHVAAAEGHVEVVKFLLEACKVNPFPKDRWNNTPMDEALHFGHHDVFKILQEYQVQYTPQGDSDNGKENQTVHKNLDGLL
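Compounds were pin-transferred onto hKGA, after which L-glutamine (1 mM solution) and a detection mix of glutamate oxidase, HRP and Amplex Red were added. Initial and 30 min RT fluorescence reads were collected.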
GLP-1R agonist: GLP-1 receptor (human) agonism; Potency, µM (titrated, usually from 45.6 µM), most hits filed as activators; P43220; HEK293 GLP-1R CRE-luciferase, luminescence, 4-6 h; cells express a hypersensitive GLP-1R form; 380,000 tested, 0.007% active
Glioma ERSR ind: ER stress response induction in glioma. U87-MG GRP78 promoter luciferase reporter, 16 h. Potency, µM, usual class: activators. 420,000 tested, 0.02% active; also: series mostly up to about 76 µM; nearly all actives have a fitted effect of over 35% in size
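ERSR induction read as luciferase luminescence (Bright-Glo, 10 min at room temperature) in stably transfected human U87-MG glioma cells exposed to compounds for 16 h, using GRP78 as sensor.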
PTHR1 ag: activates the human parathyroid hormone receptor PTHR1. Q03431. HEK293 GP2 PTHR1 cells, GloSensor cAMP luminescence, 1 h. Potency, µM (titrated, usually from 115 µM), actives largely listed as activators. 410,000 tested, 0.075% active; also: nearly all actives have a fitted effect of over 55% in size
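HEK-293-derived GP2 cells expressing PTHR1 and a GloSensor cAMP reporter, 3,000/well, plated overnight, given luciferin plus IBMX (each 0.5 mM as added) for 1 h at 37 °C, then compound for 1 h at 37 °C. Luminescence was read after 15 min at room temperature.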
Of the large screens only hits and unclear results are named; the others gave an inactive call; ! = not active in a repeat. Calls follow the shape of the dose curve; as a rule, active = well fitted curve in the direction sought with a large enough effect; inconclusive = small, poorly fitted or top-dose-only effect, or another doubt; inactive = no such curve, though single readings can be large; an effect the other way counts as inactive or inconclusive.

CN1CCN(C(=S)c2cn(Cc3ccc(F)cc3)c3ccccc23)CC1	GLP1R inv ag 10µM
CCOc1cc(CNCC(C)C)c(Cl)cc1OCC(=O)Nc1ccccc1	GLP1R inv ag 11.2µM
O=C(Nc1nccs1)NC1CC(=O)N(c2cccc(F)c2)C1 (stereo unspecified)	none (no result: GLP1R inv ag, GLS inh, GLP-1R agonist, Glioma ERSR ind, PTHR1 ag)
Cc1nc(N2CCCCC2)c2c(C)c(C(=O)Nc3ccc4c(c3)OCCO4)sc2n1	GLP1R inv ag 5.6µM
O=C(NC1CCCCCCC1)C1(c2ccccc2)CCC1	none (no result: GLP1R inv ag, GLS inh, GLP-1R agonist, Glioma ERSR ind, PTHR1 ag)
O=C(Cc1c(F)c(F)c(F)c(F)c1F)Nc1nc(-c2ccccc2)cs1	GLP1R inv ag 7.1µM
Cc1ccc2nc(SCC(=O)Nc3ccccc3C(=O)Nc3ccc4c(c3)OCO4)[nH]c2c1	none (no result: GLP1R inv ag, GLS inh, GLP-1R agonist, Glioma ERSR ind, PTHR1 ag)
COC(CNC(=O)CNC(=S)N(Cc1ccccc1)Cc1cccs1)OC	none
CC[C@]12c3[nH]c4ccc(Cl)cc4c3CCN1C(=O)[C@@H](CC(=O)NCCC1=CCCCC1)C[C@@H]2C(=O)N1CCN(C(=O)c2ccco2)CC1	12-LOX inh 25µM, GLP1R inv ag inconclusive
CCN(CC)S(=O)(=O)c1cc(NC(=O)C2CC(=O)N(Cc3ccccc3)C2)ccc1Cl (stereo unspecified)	GLP1R inv ag 10µM
Cc1ccc(S(=O)(=O)N2CCCCC2)cc1C(=O)N(CCc1ccccc1)Cc1ccccc1	GLP1R inv ag 4.5µM
CCOC(=O)c1cn(C)nc1S(=O)(=O)N1CCOCC1	12-LOX inh 11.2µM (no result: GLP1R inv ag, GLS inh, GLP-1R agonist, Glioma ERSR ind, PTHR1 ag)
CCOc1cc(C(=O)N(C)Cc2cc3cc(OC)ccc3[nH]c2=O)cc(OCC)c1OCC	12-LOX inh 2µM!
O=C(c1cccc(Cl)c1)N1CCC(c2nn(-c3ccccc3)c(=O)[nH]2)CC1	none (no result: GLP1R inv ag, GLS inh, GLP-1R agonist, Glioma ERSR ind, PTHR1 ag)
COc1cc(NS(=O)(=O)c2ccc(NC(=S)NC(C)=O)cc2)nc(OC)n1	none
COc1cccc(/C=N/Nc2nc(Nc3ccc([N+](=O)[O-])cc3)nc(N3CCCC3)n2)c1O	GLP1R inv ag 2.82µM
COc1ccc(CNC(=O)c2nc(-c3nn(-c4ccc(C)cc4)c(=O)n(C)c3=O)no2)cc1	none (no result: GLP1R inv ag, GLS inh, GLP-1R agonist, Glioma ERSR ind, PTHR1 ag)
CC(C)=CCc1c2c(c3occ(-c4ccc(O)cc4)c(=O)c3c1O)C=CC(C)(C)O2	12-LOX inh inconclusive, GLP1R inv ag inconclusive, Glioma ERSR ind inconclusive
Cc1cc(C)nc(NC(=O)c2csnn2)c1	none
Clc1cccc(-n2cc(-c3ccccc3)c3c(NC4CCCC4)ncnc32)c1	none (no result: GLP-1R agonist)
O=C(CCOc1ccccc1)Nc1ccc(Cl)c(S(=O)(=O)N2CCOCC2)c1	none
CC1=NOC(=O)/C1=C\c1ccc(-c2cc(Cl)ccc2Cl)o1	12-LOX inh 2.2µM
O=S(=O)(O)c1cccc2cccc(Nc3ccccc3)c12	12-LOX inh 40µM
CCOC(=O)CCN(C)Cc1cccc(OC)c1OC	none (no result: GLP1R inv ag, GLS inh, GLP-1R agonist, Glioma ERSR ind, PTHR1 ag)
O=C(CCC1CCCC1)N1CCc2c([nH]c3ccccc23)C1c1ccc(Cl)cc1 (stereo unspecified)	GLP1R inv ag 3.2µM (no result: GLP-1R agonist)
O=C(CCCCCN1C(=O)c2cccc3cccc(c23)C1=O)NO	12-LOX inh 3.5µM, Glioma ERSR ind inconclusive (no result: GLP1R inv ag, GLS inh, GLP-1R agonist, PTHR1 ag)
CSc1nn(Cc2cccc(Cl)c2)c(N(C(C)=O)C(C)=O)c1S(=O)(=O)c1ccccc1	GLP1R inv ag 13µM
Cc1cccc(C(=O)NC(C)C(=O)OCc2cc(=O)oc3c(C)c(O)ccc23)c1 (stereo unspecified)	none (no result: GLP1R inv ag, GLS inh, GLP-1R agonist, Glioma ERSR ind, PTHR1 ag)
Cc1cc2cc(C(=O)N3CCc4c([nH]c5ccccc45)C3c3ccccn3)ccc2o1 (stereo unspecified)	GLP1R inv ag inconclusive
O=C(CCCSc1nnc(-c2cccs2)n1CC1CCCO1)c1ccccc1 (stereo unspecified)	GLP1R inv ag 7.9µM
CC(C)S(=O)(=O)C1=NSC2=NC(=O)/C(=C\c3ccc(-c4ccccc4)o3)C(=N)N21	12-LOX inh 25µM
O=C(c1ccccc1F)N1CCC2CC1c1cc(-c3ccc4c(c3)OCO4)ccc12 (stereo unspecified)	GLP1R inv ag inconclusive
N#Cc1ccccc1NC(=O)COC(=O)c1ccc2c(c1)NC(=O)CS2	none (no result: GLP1R inv ag, GLS inh, GLP-1R agonist, Glioma ERSR ind, PTHR1 ag)
CSC1=N/C(=C\c2ccc(Br)o2)C(=O)S1	12-LOX inh inconclusive
CC(=O)C1=C(C)N(Cc2ccc(Cl)cc2)C(=S)NC1c1ccccc1 (stereo unspecified)	12-LOX inh 44.7µM (no result: GLP1R inv ag, GLS inh, GLP-1R agonist, Glioma ERSR ind, PTHR1 ag)
CN(C(=O)CSc1nc(-c2ccccc2)no1)C1CCCCC1	none (no result: GLP1R inv ag, GLS inh, GLP-1R agonist, Glioma ERSR ind, PTHR1 ag)
O=C(c1ccc(Cn2c(=O)[nH]c3ccccc3c2=O)cc1)N1CCN(c2ccc(Cl)cc2)CC1	GLP1R inv ag 11µM
COc1cccc(C(=O)NC(=S)Nc2ccc(Cl)c(C(=O)O)c2)c1	12-LOX inh inconclusive
COc1ccc2[nH]c3c(c2c1)CCN1C(=O)C(CC(=O)NCCC2=CCCCC2)C[C@H](C(=O)N(C(C)C)C(C)C)[C@@]31C (stereo partly specified)	GLP1R inv ag 10µM
COCCn1c(COc2ccc(C)cc2)nc2ccccc21	GLP1R inv ag inconclusive
O=C(NCCc1ccccc1)c1cc(S(=O)(=O)N2CCOCC2)ccc1F	none
O=C(Nc1ccc(Nc2ccccc2)cc1)c1ccc(Cl)cc1Cl	GLP1R inv ag 8.9µM, GLS inh inconclusive
CC(=O)O[C@H]1C[C@@H]2CC[C@@]1(C)C2(C)C	none (no result: GLP1R inv ag, GLS inh, GLP-1R agonist, Glioma ERSR ind, PTHR1 ag)
O=C(COC(=O)c1ccc(O)cc1)c1ccc(NC(=O)c2ccco2)cc1	none (no result: GLP1R inv ag, GLS inh, GLP-1R agonist, Glioma ERSR ind, PTHR1 ag)
